# Hits are enriched below; roughly 5.9% of the tested compounds scored in any of these assays.
# rCAG binder – binders of r(CAG) RNA repeats, primary screen, biochemical, fluorescence; r(CAG) RNA repeat, TO-PRO-1 dye displacement fluorescence; inhibition, % at 3 µM; hit rate 1.3% among 370,000;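 active means inhibition above the plate cutoff, the mean of all test compounds on that plate plus 3 SD, cut at about 35% in these data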;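 further: 0% = DMSO alone and 100% = 100 µM mitoxantrone as full dye displacement; higher means more dye released from RNA so lower well fluorescence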
# Rtt109 HAT inh – inhibitors of C. albicans Rtt109/Vps75 HAT, primary screen, biochemical, ThioGlo CoA-SH fluorescence, plate reader | Histone acetyltransferase RTT109 (Candida albicans (strain SC5314 / ATCC MYA-2876)), … | purified Rtt109/Vps75, 4 h | inhibition, % at 34.9 µM | hit rate 0.16% among 330,000 | AID 540336, 2011;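 active means inhibition of at least 50% in every replicate; inconclusive means best replicate reaches 50% inhibition but some replicates fall short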
# Target sequence (Q5AAJ8 whole entry, looked up): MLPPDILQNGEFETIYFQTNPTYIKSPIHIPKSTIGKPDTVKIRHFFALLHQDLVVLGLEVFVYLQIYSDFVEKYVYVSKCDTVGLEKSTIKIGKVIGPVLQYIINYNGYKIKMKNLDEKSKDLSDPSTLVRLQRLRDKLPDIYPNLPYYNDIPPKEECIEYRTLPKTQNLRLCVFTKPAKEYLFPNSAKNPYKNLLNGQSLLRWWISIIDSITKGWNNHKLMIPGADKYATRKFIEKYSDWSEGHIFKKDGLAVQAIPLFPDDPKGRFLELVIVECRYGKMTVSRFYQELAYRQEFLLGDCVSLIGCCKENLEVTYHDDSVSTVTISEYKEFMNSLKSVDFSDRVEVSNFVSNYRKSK
# ABHD5 PLIN5 PPI – ABHD5-PLIN5 interaction inhibitors, primary screen, cell lysate, split luciferase complementation, luminescence; inhibition, % at 4 µM; AID 602281, 2012; Split G. princeps luciferase complementation, 4 h; hit rate 0.78% among 360,000;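 active means inhibition above the mean inhibition across every tested compound plus 3 SD, cut at about 22% in these data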;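 further: 0% = DMSO only wells and the 100% control is not disclosed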
# ALR H2O2 inh – inhibitors of human ALR sulfhydryl oxidase, primary screen, biochemical, H2O2 detection, HRP-luminol luminescence, single point; purified ALR, DTT oxidation; inhibition, % (concentration not given with the values); FAD-linked sulfhydryl oxidase ALR (Homo sapiens), P55789; AID 485317, 2010; hit rate 3.8% among 290,000;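 active means mean replicate inhibition above about 79%, with every replicate also reaching it, limit read from the data; inconclusive means only one of the two criteria met; inactive means mean below limit and not every replicate reaching it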
# Target sequence (P55789 whole entry, looked up): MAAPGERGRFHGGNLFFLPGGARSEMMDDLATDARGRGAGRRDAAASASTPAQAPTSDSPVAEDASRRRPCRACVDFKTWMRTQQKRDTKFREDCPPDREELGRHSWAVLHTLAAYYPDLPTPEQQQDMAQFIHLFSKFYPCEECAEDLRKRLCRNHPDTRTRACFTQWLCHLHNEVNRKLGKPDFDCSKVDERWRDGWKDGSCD
# LANA-H2A inh – blockers of LANA interaction with H2A/H2B – biochemical, FP readout, HTS, primary screen | AID 2629, 2010 | inhibition, % (no concentration beside the values) | cell-free LANA-H2A/H2B peptide, fluorescence polarization | hit rate 0.6% among 320,000 | Protein LANA1 (Human herpesvirus 8 type P (isolate GK18)), Q9QR71; in the data active means inhibition mostly above about 10%, no sharp cut-off; inactive means mostly below about 6.7%
# PRMT1 FP inh – PRMT1 methyltransferase inhibitors, primary screen, biochemical, fluorescence polarization | recombinant PRMT1, activity-based probe fluorescence polarization | inhibition, % at 2.79 µM | hit rate 1.3% among 370,000;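 active means inhibition above about 21% made by adding two undisclosed values, limit read from the data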
# PRMT1 inh conf – PRMT1 methyltransferase inhibitors, confirmation, biochemical, fluorescence polarization, triplicate; shares compounds with PRMT1 FP inh; recombinant His-PRMT1, activity-based probe fluorescence polarization; inhibition, % at 2.79 µM; hit rate 42% among 3,300; AID 687036, 2013;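 active means mean inhibition across replicates above the hit cutoff derived for the earlier primary screen, cut at about 22% in these data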
# The depositor's hits bear a star; u = inconclusive; x = not tested or not shown.
SMILES,rCAG binder,Rtt109 HAT inh,ABHD5 PLIN5 PPI,ALR H2O2 inh,LANA-H2A inh,PRMT1 FP inh,PRMT1 inh conf
NS(=O)(=O)c1ccc(C(=O)Nc2ccc(-c3nc4cccnc4s3)cc2)cc1,1,-5,1,x,8,-4,x
CCOC(=O)CNC(=O)CSc1nnc(C)c(=O)[nH]1,0,3,2,2,-1,-2,x
CNc1ccc(S(=O)(=O)NCC(=O)NCCCc2ccccc2)cc1[N+](=O)[O-],-2,2,-2,-11,0,27*,34*
CCN1/C(=C/C(C)=O)Sc2ccc(OC)cc21,2,13,-7,x,1,6,x
C=CCOc1c(Br)cc(CNc2ccc3[nH]c(=O)[nH]c3c2)cc1OCC,-1,-7,-3,u,-2,30*,15
COc1ccc(N2C(=O)CC(Sc3n[nH]c(-c4cccc(C)c4)n3)C2=O)cc1 (stereo not drawn),7,x,2,99*,3,44*,60*
CN1CCN(C(=O)c2sc(=S)n(-c3ccccc3)c2N)CC1,-3,-5,4,28,5,76*,79*
N#Cc1c(N)[nH]c(C(=O)c2ccccc2)c1-c1ccc(Br)cc1,11,x,x,x,x,-1,x
Cc1[nH]cnc1/C=N\NC(=O)c1cccc(S(=O)(=O)N(C)C)c1,1,x,x,x,x,2,x
Cc1cccc(-c2nnc(SCC(=O)Nc3ccc(-c4nc5ccc(C)cc5s4)cc3)n2Cc2ccco2)c1,24,x,x,x,x,41*,1
CN(Cc1ccon1)C(=O)c1ccc2nc(Cc3cccc(Cl)c3)oc2c1,-2,8,16,-1,-3,3,x
CC(C)(C)C(=O)NCC12C=CC(O1)C1C(=O)N(c3ccccc3)C(=O)C12 (stereo not drawn),2,-1,17,x,3,81*,56*
Cc1cccc(N2CCc3c2nc2ccc(Br)cc2c3N)c1,34,2,-4,-18,0,4,x
O=C(COC(=O)c1cnccn1)c1ccc([N+](=O)[O-])cc1,2,137*,-20,59,3,47*,60*
CC(=O)N/C(=C/c1ccccc1)c1ccccc1,2,-9,0,-3,-5,2,x
CCN(Cc1cn(Cc2ccccc2)nn1)S(=O)(=O)c1ccccc1Br,-1,x,x,x,x,3,x
COc1cc(OC)cc(C(=O)NCC(C)NC(=O)c2cc(OC)cc(OC)c2)c1 (stereo not drawn),8,-3,-3,-29,-2,1,x
O=C(CC1c2cc(F)ccc2C=C(c2ccsc2)N1c1ccc(C#CCCO)cc1)c1ccco1 (stereo not drawn),11,x,8,x,x,1,x
N#Cc1ccccc1NC(=O)CSC1=Nc2ccccc2C2CC=NN12 (stereo not drawn),6,x,-7,-9,0,25*,56*
Cc1nc2ccccc2n1C(c1cccnc1)c1nc2ccccc2[nH]1 (stereo not drawn),3,x,6,x,x,8,x
OCCN(CCO)c1nc(N2CCCCC2)c2nc(N(CCO)CCO)nc(N3CCCCC3)c2n1,-3,-325,-4,x,79*,57*,75*
Cc1ccccc1-c1n[nH]c(=S)n1/N=C/C=C/c1ccco1,26,11,8,38,2,29*,20
S=c1[nH]c(-c2ccccc2)cs1,0,10,-5,14,-13,30*,6
COC(=O)[C@@]1(Sc2ccc(C)cc2)CC(=O)N(C(=O)C2CC2)[C@@H]1c1ccccc1,2,x,-3,x,x,55*,58*
CCOc1ccc(NS(=O)(=O)c2ccc(N)cc2)cc1,0,6,0,2,1,2,x
SMILES,rCAG binder,Rtt109 HAT inh,ABHD5 PLIN5 PPI,ALR H2O2 inh,LANA-H2A inh,PRMT1 FP inh,PRMT1 inh conf
Fc1ccc(F)c(C2=NNC(=NCC3CCCO3)SC2)c1 (stereo not drawn),2,-2,-24,17,6,38*,10
COC(=O)c1c(N2C(=O)CC(Sc3ccccc3C(=O)O)C2=O)sc2c1CCCC2 (stereo not drawn),22,2,3,67,4,55*,48*
O=C(CNC(=O)c1ccc(Cl)cc1Cl)OCn1nnc2ccccc2c1=O,1,8,8,18,-1,3,x
CCCCOc1ccc(N2C(=O)CC(NCCc3ccc(S(N)(=O)=O)cc3)C2=O)cc1 (stereo not drawn),9,3,10,x,0,40*,6
CCCOC(=O)C1=C(C)N(C)C(=O)NC1c1cc2c(cc1[N+](=O)[O-])OCO2 (stereo not drawn),4,-3,-7,12,-3,27*,22*
Cc1cc(C)cc(OCC(=O)Nc2nc(-c3cccnc3)cs2)c1,5,10,-2,1,0,35*,13
COc1cccc(NC(=O)CSc2cccc[n+]2[O-])c1,4,-17,3,-14,1,-1,x
COC(=O)[C@@]12CCCCC3=C1N(CCC3)C(=O)[C@H]2CC(=O)N1CCOCC1,0,x,x,x,x,3,x
COc1ccc(NC(=O)C2CCCN(S(=O)(=O)c3cnc[nH]3)C2)cc1 (stereo not drawn),-2,8,5,42,9,3,x
O=C(Cc1ccccc1)NNC(=O)Cc1ccccc1,-2,2,-6,-12,-5,-7,x
COc1ccc(N2CCN(C3CC(=O)N(C)C3=O)CC2)cc1 (stereo not drawn),0,-2,-5,45,-1,0,x
COc1ccc(NC(=O)C2CC(=O)n3cnnc3S2)cc1 (stereo not drawn),6,17,5,2,7,74*,79*
Cc1ccsc1/C=C1\Oc2cc(O)ccc2C1=O,-27,x,4,x,x,40*,30*
COC1=C[C@H](C(=O)NC2CCN(Cc3ccccc3)CC2)C(C)C(c2ccccc2)CC1=O (stereo partly drawn),6,x,x,x,x,-3,x
O=C(CSS(=O)(=O)O)N1CCN(C(=O)c2ccoc2)CC1,-1,-2,-8,98*,2,45*,29*
[O-][n+]1cc(Cl)cc(Cl)c1,1,x,2,x,x,-1,x
COC(=O)c1nc(-c2ccc(C)cc2)[nH]c1C(C)(C)C,-2,x,4,x,x,2,x
Cc1ccccc1-n1nc(C)c2c(C(=O)NN)cc(-c3ccncc3)nc21,7,-9,14,-11,1,1,x
CC(C)C(c1nnnn1Cc1ccc(F)cc1)N1CCN(c2ccc(O)cc2)CC1 (stereo not drawn),7,4,-5,100*,-5,28*,1
C[C@@H]1ON(C)[C@H]2C[C@H]3c4[nH]c5cccc(Br)c5c4CCN3C(=O)[C@@H]12,3,x,x,x,x,4,x

# Compound activity (PubChem)
